This note sets out measurements from PubChem BioAssay AID489028 (Sanford-Burnham Center for Chemical Genomics, 2010).

Structures are written as SMILES. About 5,600 (56%) of roughly 10,000 compounds were called active. The set was probably picked from earlier hits. The list is a sample of the results. Unmarked numbers belong to inactive results. No stated cut-off is given here; in the data, active means inhibition above about 40%; inactive means the rest.

The target in the assay is Protein Mdm4 (Homo sapiens) + E3 ubiquitin-protein ligase Mdm2 (Homo sapiens) (UniProt O15151+Q00987). Briefly: inhibition of human Mdm2/MdmX pairing – luminescence, single concentration, confirmation (AID 489028). The note with it: Mdm2-MdmX binding, luminescent assay; at 8 µM; hits give high values.
Protein Mdm4 (Homo sapiens) + E3 ubiquitin-protein ligase Mdm2 (Homo sapiens), sequence (O15151 whole entry, looked up): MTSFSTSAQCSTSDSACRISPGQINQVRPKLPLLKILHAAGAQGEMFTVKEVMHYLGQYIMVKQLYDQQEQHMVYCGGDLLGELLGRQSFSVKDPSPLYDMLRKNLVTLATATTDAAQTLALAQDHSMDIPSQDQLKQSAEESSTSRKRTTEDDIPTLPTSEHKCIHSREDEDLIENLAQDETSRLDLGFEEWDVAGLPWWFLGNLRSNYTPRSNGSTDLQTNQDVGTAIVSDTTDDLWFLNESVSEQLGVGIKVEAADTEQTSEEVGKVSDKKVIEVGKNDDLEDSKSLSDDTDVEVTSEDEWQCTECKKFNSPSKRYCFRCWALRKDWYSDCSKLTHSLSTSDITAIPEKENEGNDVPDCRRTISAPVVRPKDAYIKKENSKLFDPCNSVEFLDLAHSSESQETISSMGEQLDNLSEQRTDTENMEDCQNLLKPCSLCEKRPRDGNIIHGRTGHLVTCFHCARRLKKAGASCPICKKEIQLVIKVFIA
Protein Mdm4 (Homo sapiens) + E3 ubiquitin-protein ligase Mdm2 (Homo sapiens), sequence (Q00987 whole entry, looked up): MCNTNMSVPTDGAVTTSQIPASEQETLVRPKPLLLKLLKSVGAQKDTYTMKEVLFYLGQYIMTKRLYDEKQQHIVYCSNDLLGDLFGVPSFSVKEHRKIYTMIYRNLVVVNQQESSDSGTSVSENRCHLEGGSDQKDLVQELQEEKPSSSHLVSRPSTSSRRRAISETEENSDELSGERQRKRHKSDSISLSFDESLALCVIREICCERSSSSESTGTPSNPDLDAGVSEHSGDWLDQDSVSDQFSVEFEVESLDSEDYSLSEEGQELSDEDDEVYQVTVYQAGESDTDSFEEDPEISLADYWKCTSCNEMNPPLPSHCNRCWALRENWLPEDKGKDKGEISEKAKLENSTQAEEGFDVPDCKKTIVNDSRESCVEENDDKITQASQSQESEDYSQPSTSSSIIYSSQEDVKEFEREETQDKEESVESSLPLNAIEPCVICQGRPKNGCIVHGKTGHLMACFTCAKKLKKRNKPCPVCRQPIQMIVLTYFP
As a reminder, the inhibition is the change of the read-out against control, counted positive when it falls. For `CN(C)CCCN(C(=O)c1ccc(S(=O)(=O)N2CCCCCC2)cc1)c1nc2cc3c(cc2s1)OCCO3`, the inhibition was 29.6%.

Turning to `O=C1/C(=C/c2ccc(F)cc2)SC(=S)N1CCCC(=O)N1CCCCC1CCO` (stereo not drawn), the inhibition is 49.8% (active).

`Cc1[nH]c(C)c(S(=O)(=O)N2CCN(c3cccc(C(F)(F)F)c3)CC2)c1C(=O)N1CCCCC1`: the inhibition is 52.8% (active).

In the case of `O=C(Nc1ccc2c(c1)OCCO2)C1CCCC1`, the inhibition is 69.3% (active).

Regarding `O=[N+]([O-])/C=C/c1ccc2c(ccn2Cc2ccccc2)c1`, the inhibition is 52.9% (active).

On to `CN(C)CCCN(C(=O)c1ccc(S(=O)(=O)N2CCCc3ccccc32)cc1)c1nc2ccc(F)cc2s1`, for which the inhibition was 29.9%.

For `N#Cc1c(NC(=O)CSc2nc3ccccc3c(=O)n2Cc2ccco2)sc2c1CCCC2`, the inhibition is 36.7%.

Consider `CC1CCCCC1NC(=O)/C(C#N)=C/C=C/c1ccccc1[N+](=O)[O-]` (stereo not drawn), for which the inhibition is 93% (active).

Regarding `Cc1cc2cc3c(cc2nc1SCC(=O)Nc1c(C)cccc1C)CCC3`, the inhibition was 43.1% (active).

As for `Cc1ccc(CS(=O)(=O)c2ncc(Cl)c(C(=O)Nc3nnc(C)s3)n2)cc1`, the inhibition is 96.5% (active).

Regarding `COc1cccc(-n2c(SCC(=O)NC3CCCCC3)nc3n[nH]c(C)c3c2=N)c1`, the inhibition is 51.4% (active).

`CC(C)=CC(=O)Nc1nnc(-c2ccc(F)cc2)s1`: the inhibition is -17.9%.

For the compound `COc1ccc2c(c1OC)C(=O)OC2Nc1nc(-c2ccccc2)cs1` (stereo not drawn), the inhibition is 73.8% (active).

For `CC(=O)/C(=N\Nc1ccc(Cl)cc1Cl)Sc1cccc2cccnc12`, the inhibition was 63% (active).

On to `CCn1cc(CN2CCC(C(=O)Nc3cccc(-c4cccc(Cl)c4)c3)CC2)c(C)n1`, for which the inhibition was 48% (active).

With `COc1ccc2sc(-c3ccccc3OC)c(-c3ccc(OCCN4CCCC4)cc3)c2c1`, the inhibition was 5.35%.

As for `Cc1ccc(C(=O)NNC(=O)c2cc3cc4ccccc4nc3s2)cc1`, the inhibition is 26.1%.

As for `COc1ccc(/C=C2\SC(=S)N(CCC(=O)Nc3ccccn3)C2=O)cc1OC`, the inhibition was 54.1% (active).

For `Cc1nc2ccccc2nc1N/N=C/c1ccc(O)cc1O`, the inhibition is 61.6% (active).

In the case of `COc1ccc(C(CCN(Cc2ccc(OC)c(OC)c2)C(=O)CCl)c2ccccc2)cc1` (stereo not drawn), the inhibition was 73.3% (active).

`CC1CN(C(=O)CCC(=O)NCCCN2CCC(Cc3ccccc3)CC2)c2cc(Cl)ccc2O1` (stereo not drawn): the inhibition was 56.8% (active).

For `Fc1ccccc1/C=C1\CCCC2=C1Nc1ncnn1C2c1ccccc1F` (stereo not drawn), the inhibition was 83% (active).

As to `CC(C)c1cc(C(=O)N/N=C/C(Br)=C/c2ccccc2)n[nH]1`, the inhibition is 35.2%.

As to `Cc1c(C(=O)N/N=C/c2ccccc2)[nH]c2c([N+](=O)[O-])cccc12`, the inhibition was 62.2% (active).

As to `O=C1c2ccccc2C2=Nc3ccccc3SC(c3ccccc3F)C12` (stereo not drawn), the inhibition was 23.8%.

Turning to `NC(N)=Nc1nc(-c2ccccc2)c2cc(Cl)ccc2n1`, the inhibition is 59.5% (active).

For `C=C(C)COc1ccc(-c2n[nH]c(C)c2-c2ccccc2OC)c(O)c1`, the inhibition was 18.3%.

Consider `COc1ccc(CS(=O)/C(Cl)=C(/Cl)C(=O)Nc2ccc(OC)nc2)cc1` (stereo not drawn), for which the inhibition is 100% (active).

For the compound `O=C(Cc1ccc(Cl)c(Cl)c1)Nc1ccc(SC(F)F)cc1`, the inhibition was -2.4%.

With `CCC(c1nnnn1C1CCCC1)N(Cc1cccs1)Cc1cc2cccc(C)c2[nH]c1=O` (stereo not drawn), the inhibition was 13.8%.

In the case of `Nc1ccc(C(=O)Nc2ccccc2N)cc1`, the inhibition was 6.25%.

In the case of `C=CCN(CC=C)S(=O)(=O)c1ccc(C(=O)Nc2sc3c(c2C(N)=O)CCCCC3)cc1`, the inhibition is 10.8%.

Consider `CCN1C(=O)c2cccc3c(S(=O)(=O)Nc4ccccc4O)ccc1c23`, for which the inhibition is 39%.

Turning to `CC(NC(=O)c1ccc(N2CCNCC2)c([N+](=O)[O-])c1)C12CC3CC(CC(C3)C1)C2` (stereo not drawn), the inhibition was 73% (active).

On to `CCOc1ccc2nc(Cl)c(C3CC(c4ccccc4)=NN3C(=O)c3cccs3)cc2c1` (stereo not drawn), for which the inhibition was 5.3%.

On to `CCn1c(O)c(N=NC(=O)c2cccc(S(=O)(=O)N3CCCCC3)c2)c2ccccc21`, for which the inhibition is 36.7%.

Consider `Cc1ccc2nc(-c3ccc(Br)cc3)cn2c1`, for which the inhibition was 53.3% (active).

As for `CCc1ccc(CNC(=O)C2CCN(c3nnc(C)c4c(C)n(-c5ccc(C)cc5)nc34)CC2)cc1`, the inhibition is 56.7% (active).

Turning to `CCOc1cc(/C=C/c2nc3ccccc3c(=O)[nH]2)cc(Br)c1OC`, the inhibition was 69.5% (active).

For the compound `COc1ccc(CN(C)C(=O)c2cc(-c3ccc(C)cc3C)nc3ccccc23)c(OC)c1OC`, the inhibition was 60.2% (active).

For `COC(=O)c1c(NC(=O)COc2ccc(Cl)cc2Cl)sc2c1CC(C)(C)NC2(C)C`, the inhibition was 73.6% (active).

As for `c1ccc(C2CCC(N3CCC(N4CCCCC4)CC3)CC2)cc1` (stereo not drawn), the inhibition is 86.5% (active).

As for `CCCCN(CCCC)CCC(O)c1cc2c(Cl)cc(Cl)cc2c2cc(C(F)(F)F)ccc12` (stereo not drawn), the inhibition is 21.1%.

As for `CC(NC(=O)Nc1ccccc1)C(c1cccs1)N1CCN(c2ccccc2)CC1` (stereo not drawn), the inhibition was 70.3% (active).

Consider `COc1ccc(-c2cc(C(=O)N(C)CC(=O)Nc3ccccc3Cl)c3ccccc3n2)cc1OC`, for which the inhibition was 49.2% (active).

Take `Oc1c(CN2CCN(c3ccc(F)cc3)CC2)cc(Cl)c2cccnc12`: the inhibition was 85.5% (active).

On to `C=CCN(CC=C)S(=O)(=O)c1ccc(C(=O)Nc2nc3c(s2)CCc2ccccc2-3)cc1`, for which the inhibition is 24.2%.

Turning to `N#Cc1ccc(C(=O)Nc2cccc3cccnc23)c(F)c1`, the inhibition is 1.3%.

For the compound `Cc1nc(SCC(=O)Nc2cc(C)on2)c2c(C)c(C)sc2n1`, the inhibition was 27.6%.

Take `CC1(C)CC(N2CCN(C(c3ccccc3)c3ccccc3)CC2)=CC(=[N+]2CCCCC2)C1`: the inhibition is 89.8% (active).

For `C#CCOCCOCCOCCNc1nc(N2CCN(C(=O)CCCCCCCCCCNC(=O)[C@H](CCCCN)n3cc(C)nn3)CC2)nc(N2CCN(C(=O)CCCCCCCCCCNC(=O)[C@H](CO)n3cc(CCCSC)nn3)CC2)n1`, the inhibition is 14%.

`O=C(NCc1ccccc1)C1=C[C@@H](C2CCCCC2)C[C@@H](OCc2ccc(CO)cc2)O1`: the inhibition was 32.2%.

As to `CCCCCCCCn1c2c(c(=N)c3c1CCC3)CCCC2`, the inhibition was 91.8% (active).

For the compound `COc1ccc(/C=C/C(=O)c2ccc(NS(=O)(=O)c3ccc(C)cc3)cc2)cc1O`, the inhibition was 38.9%.

For the compound `O=C(COc1ccccc1F)Nc1nc(-c2ccccn2)cs1`, the inhibition was 53.6% (active).

Take `COc1ccc(C2CC(c3ccccc3)=NN2C(=O)c2ccc(Cl)c([N+](=O)[O-])c2)cc1` (stereo not drawn): the inhibition was 46.1% (active).

For the compound `Oc1ccc(Br)cc1/C=N/Nc1ccccn1`, the inhibition was 87.7% (active).

On to `CC(=O)Oc1c(C(=O)c2nnc(C)o2)c(=O)n(Cc2ccccc2)c2ccccc12`, for which the inhibition is 55% (active).

As to `N#CCC(=O)N/N=C/c1cn(Cc2ccc3ccccc3c2)c2ccccc12`, the inhibition was 23.6%.

With `Cn1nc(-c2ccccc2)c(CSc2cccc(Cl)c2)c1Cl`, the inhibition was 48.5% (active).

For the compound `CCCc1nc2c(c(=O)c3ccccc3n2C)c(=O)n1C1CCCCCC1`, the inhibition is 87.2% (active).

On to `COc1cccc(/C=N/NC(=O)c2[nH]nc3c2CCc2ccccc2-3)c1O`, for which the inhibition is 83.7% (active).

Turning to `O=C(CCCN1C(=O)/C(=C/c2ccccc2)SC1=S)Nc1ccc(O)cc1`, the inhibition was 93.9% (active).

On to `COc1ccc(CCn2c(=N)c(C(=O)NCC3CCCO3)cc3c(=O)n4cccc(C)c4nc32)cc1OC` (stereo not drawn), for which the inhibition was 48.1% (active).

On to `C=CC[C@H](CC(=O)N(CCO)Cc1ccccc1)C(=O)N[C@@H](COC(=O)[C@@H](CC=C)Cc1ccc(F)cc1)Cc1ccccc1`, for which the inhibition is 1.35%.

As for `CC1(C)CCSC(/C=C/c2ccccc2)=N1`, the inhibition is 68% (active).

In the case of `CN(NC(=O)c1ccccc1F)c1nc(C(F)(F)F)nc2ccccc12`, the inhibition is 57% (active).

`COc1ccc(OC)c(C2C3=C(N=c4s/c(=C\c5cccc(O)c5)c(=O)n42)c2ccccc2CC3)c1` (stereo not drawn): the inhibition was 28.1%.

On to `O=C(Nc1ccncc1)c1c(F)cccc1F`, for which the inhibition was 61.9% (active).

With `CC(C)c1ccccc1OCC(O)CN(CC(O)COc1cccc2ccccc12)C(C)C` (stereo not drawn), the inhibition was 29.8%.

`C=CCn1c(C)cc(C2=NNC(=NCC)SC2)c1C`: the inhibition was 98.1% (active).

Take `NC(=O)c1sc2nc3c(c(-c4ccccc4)c2c1N)CCC3`: the inhibition was 68.7% (active).

For `CCSc1nsc(NC(=O)Nc2cccc(C(C)=O)c2)n1`, the inhibition is 40.8% (active).

For the compound `Cc1cccc(-n2ncc(Cl)c(Cl)c2=O)c1`, the inhibition was 87.5% (active).

On to `CCOc1ccc(C2c3[nH]c4ccccc4c3CCN2Cc2cccn2-c2ncccn2)cc1` (stereo not drawn), for which the inhibition is 32.3%.

Regarding `CC[n+]1cc(C)ccc1/C=C/c1ccc(N(C)C)cc1`, the inhibition was 53.6% (active).

In the case of `CCOc1cc2[nH]c(=S)n(Cc3ccc(C(=O)N4CCN(C)CC4)cc3)c(=O)c2cc1OCC`, the inhibition is -2.8%.

On to `CC[C@]1(O)C[C@@H]2CN(CCc3c([nH]c4ccccc34)[C@@](C(=O)OC)(c3cc4c(cc3OC)N(C)[C@H]3[C@@](O)(C(=O)OC)[C@H](OC(C)=O)[C@]5(CC)C=CCN6CC[C@]43[C@@H]65)C2)C1`, for which the inhibition was 72.5% (active).

As for `COc1ccccc1N1CCN(C(=O)c2cc(=O)c3cc(C)cc(C)c3o2)CC1`, the inhibition is 66.8% (active).

Take `O=C(N/N=C/c1sc(N2CCCCC2)nc1-c1cccs1)c1cccnc1`: the inhibition is 25.3%.

Turning to `CC(Nc1nc(N2CCCC2)nc2ccccc12)c1ccccc1` (stereo not drawn), the inhibition was 40.5% (active).

Take `OC(CNCC1CCCO1)Cn1c2ccc(Br)cc2c2cc(Br)ccc21` (stereo not drawn): the inhibition is 38%.

For the compound `Oc1ccccc1C1=NN(c2ccccc2)C(c2ccccc2)C1` (stereo not drawn), the inhibition is 8.55%.

With `COc1ccc2nc(Nc3nc4ccc(NC(C)=O)cc4s3)sc2c1`, the inhibition was 35.2%.

For `Cc1ccccc1OCCOc1ccc([N+](=O)[O-])cc1/C=N/n1cnnc1`, the inhibition was 58.2% (active).

On to `O=C1[C@H]2[C@@H](c3ccc(F)cc3)N3C(=O)N(c4ccc(C(F)(F)F)cc4)C(=O)[C@@]3(Cc3ccccc3)[C@H]2C(=O)N1C1CCCCC1`, for which the inhibition is 100% (active).

Consider `Cc1nc(N=C(N)N)nc2c(C)cccc12`, for which the inhibition is 53.1% (active).

As to `Cc1ccc(OCCOCCOc2ccc(Br)cc2/C=N\NC(=O)c2ccncc2)cc1`, the inhibition is 68% (active).
